Records with an inconclusive call do not appear. Unmarked numbers belong to inactive results. Activity calls are given as the source filed them. Calls come from the whole dose curve; as a rule, active = well fitted cell-killing curve with a large enough effect; inconclusive = small, poorly fitted or top-dose-only effect; inactive = flat fitted curve, though single readings scatter.
assay: qHTS of pediatric cancer cell lines to identify multiple opportunities for drug repurposing: Primary screen for U-2 OS cells (AID 1347096); details: U-2 OS viability, CellTiter-Glo luminescence, 48 h; series mostly up to 46 µM; activity change, negative = cytotoxic: at the top concentration; note: nearly all actives have a fitted effect of over 50% in size
Source text: Drug repurposing or repositioning has been offered as a strategy for drug development in oncology programs. This approach has special potential for childhood cancers and other rare or orphan diseases, where the expected return on new drug development has been a disincentive to pharmaceuticals.
In this project we exploit the poly-pharmacology of drugs to discover new indications via phenotypic screening of a panel of 19 well-characterized cell lines derived from solid tumors seen in children and adolescents. The goal is to identify approved drugs with previously unrecognized anticancer properties that has the potential to reveal new mechanisms and biological processes involved in carcinogenesis or drug resistance. We employed a titration-based paradigm (quantitative high-throughput screening or qHTS), where all compounds were tested at multiple concentrations for their effect on cell viability. Concentration-response curves (CRCs) were derived directly from the primary screen, and both potency and efficacy values were used to identify compounds with robust bioactivity profiles. We screened the NIH Chemical Genomics Center (NCGC) Pharmaceutical Collection (NPC) and Mechanism Interrogation Plate (MIPE) small molecule collections of approved and investigational compounds against these cell lines; and measured metabolically active cells after 48 hours of compound treatment as a proxy for cell viability.
Assay Submitter: Nathalia J. Martinez, National Center for Advancing Translational Sciences, National Institutes of Health, Rockville, MD, USA; email: natalia.martinez@nih.gov
[1] Shen, M et al. Quantitative high-throughput phenotypic screening of pediatric cancer cell lines identifies multiple opportunities for drug repurposing. Oncotarget 2017 Dec 19;9(4):4758-4772. PMID 29435139.
The cells were obtained from University of North Carolina (UNC), Pediatric Preclinical Testing Program (PPT), and Coriell Institute (CI).
qHTS cell viability assay:
Cells were assayed in growth media at a density of 500-1,000 cells/well. Five microliters of cells were dispensed into 1,536-well, white, solid-bottom, TC-treated plates (Greiner Bio One) using a multidrop dispenser and incubated at 37 degrees C, 5% CO2, under a humidified atmosphere for 5 hours. Twenty-three nanoliters of compounds and controls (neutral control DMSO or positive control bortezomib at final concentration of 2.3 µM) were subsequently transferred by Kalypsys pintool. For primary screens, the MIPE collection was tested at 11-point dilutions (final concentrations range from 0.78 nM to 46 µM) and the NPC collection at 8-point dilutions (final concentrations range from 0.59 nM to 46 µM). Compounds tested in follow-up screens were assayed at 11-point dilutions. Cells were incubated for 48 hours, followed by addition of 3 µL of CellTiter-Glo (Promega). After a 15 min incubation at room temperature, samples were analyzed for luminescence intensity using a ViewLux High-throughput CCD imager equipped with clear filters.
Potency is the fitted concentration of half-maximal effect.

SMILES	activity change, negative = cytotoxic	Potency
OC(CN1CCN(c2cccc(Cl)c2)CC1)C(c1ccccc1)c1ccccc1 (stereo not given)	9.04%	
NCCCCNCCCN	10.8%	
Nc1ccc(S(N)(=O)=O)cc1		inactive
CCCCN(CCCC)CCC(O)c1cc2c(Cl)cc(Cl)cc2c2cc(C(F)(F)F)ccc12 (stereo not given)		inactive
Oc1ccc(OCc2ccccc2)cc1		inactive
Clc1ccc2c(N3CCN(CCCN4CCN(c5ccnc6cc(Cl)ccc56)CC4)CC3)ccnc2c1	4.86% [at 16.1 µM]	
Nc1cc(C(Cl)=C(Cl)Cl)c(S(N)(=O)=O)cc1S(N)(=O)=O		inactive
CN(C)c1ccc2nc3ccc(=[N+](C)C)cc-3sc2c1		10600 nM (active)
Oc1ccc(-c2nc(-c3ccc(F)cc3)c(-c3ccncc3)[nH]2)cc1	9.04%	
COCCCOc1ccnc(CS(=O)c2nc3ccccc3[nH]2)c1C (stereo not given)		inactive
CCN(CCO)CCCC(C)Nc1ccnc2cc(Cl)ccc12 (stereo not given)		inactive
CC(=O)NC[C@H]1CN(c2ccc(N3CCOCC3)c(F)c2)C(=O)O1	16.4%	
N=C(N=C(N)N)N1CCOCC1		inactive
C=C(c1ccc(C(=O)O)cc1)c1cc2c(cc1C)C(C)(C)CCC2(C)C	4.56%	
CC(=O)N1CCN(c2ccc(OC[C@H]3CO[C@](Cn4ccnc4)(c4ccc(Cl)cc4Cl)O3)cc2)CC1	-4.72%	
COc1ccccc1N1CCN(CCN(C(=O)C2CCCCC2)c2ccccn2)CC1	3.43%	
O=C1NC(=O)C(c2ccccc2[N+](=O)[O-])=C1Nc1ccc(O)c(Cl)c1	4.93%	
C[Se]CCC(N)C(=O)O (stereo not given)	-2.88% [at 92.7 µM]	
Nc1nc(Cl)nc2c1ncn2[C@H]1C[C@H](O)[C@@H](CO)O1	4.85%	
COc1cc2c(N3CCN(C(=O)Nc4ccc(OC(C)C)cc4)CC3)ncnc2cc1OCCCN1CCCCC1	-7.09%	

SMILES	activity change, negative = cytotoxic	Potency
O=c1ccc2ccc(O)c(O)c2o1	-11.9%	
Cc1ccc(S(=O)(=O)NC(=O)NN2CC3CCCC3C2)cc1 (stereo not given)		inactive
CCOC(=O)C1=C(O)C(=O)N(Cc2ccccc2)C1	2.7%	
COc1c(O)cc2c(c1O)[C@@H]1O[C@H](CO)[C@@H](O)[C@H](O)[C@H]1OC2=O	-3.53%	
O=C1c2ccccc2-c2n[nH]c3cccc1c23	-6.31%	
COc1cc(OC)c(C(=O)CCCN2CCCC2)c(OC)c1		inactive
COC1=C(OC)C(=O)C(CCCCCCCCCCO)=C(C)C1=O	-28.8%	
COCCCN1CCC(NC(=O)c2cc(Cl)c(N)c3c2OCC3)CC1		inactive
Nc1nc(OCc2ccccc2)c2[nH]cnc2n1	-4.41%	
CCCCCCCCCCCCCCCCCCCCCCO	5.21%	
CC(C)[N+]1(C)[C@@H]2CC[C@H]1CC(OC(=O)C(CO)c1ccccc1)C2 (stereo not given in full)	1.7%	
CCN(CC)C(=S)SSC(=S)N(CC)CC		74.3 nM (active)
CCN(CC)CCOc1ccc(Nc2ncc3cc(-c4c(Cl)cccc4Cl)c(=O)n(C)c3n2)cc1		1180 nM (active)
CN(C)c1ccc(O)c2c1C[C@H]1C[C@H]3[C@H](N(C)C)C(=O)C(C(N)=O)=C(O)[C@@]3(O)C(=O)C1=C2O		inactive
O=C(O)c1cc(=O)c2c(OCC(O)COc3cccc4oc(C(=O)O)cc(=O)c34)cccc2o1		inactive
Cc1nccn1CC1CCc2c(c3ccccc3n2C)C1=O (stereo not given)		inactive
Clc1ccc(C(Cn2ccnc2)OCc2c(Cl)cccc2Cl)c(Cl)c1 (stereo not given)		inactive
CN(C)CCc1c[nH]c2ccc(Cn3cncn3)cc12	14.1%	
CNC[C@@H](O)[C@@H](O)[C@H](O)[C@H](O)CO	13.2%	
Nc1cccc2c1CN(C1CCC(=O)NC1=O)C2=O (stereo not given)		inactive
